The values that follow come from the supplement of paper PMC10338343.

± gives the standard deviation.
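Note: 1 nM active piRISC with 0.1 nM target library at 33 °C single turnover.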

The experiment has as its system MILI (PIWIL2) piRISC loaded with piRNA #1 (26 nt). The experiment can be described thus: pre-steady-state target cleavage rate (min^-1); guide: piRNA #1 5'p-UGAGGUAGUAGGUUGUAUAGUAUCCA; MIWI and MILI are mouse PIWI proteins and EfPiwi is from a freshwater sponge; tags in brackets are library labels; higher = faster piRNA-guided slicing of the target. To be noted: auxiliary factor: 500 nM mouse GTSF1. In a few lines:
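Reactions were run for 0–8 or 0–960 min at 33 °C in HEPES–potassium acetate buffer, combining 1 nM active affinity-purified piRISC with one synthetic guide, […] transcribed, DNA-blocked target RNA library and, in some cases, 500 nM GTSF1 partner protein. Sequencing of uncleaved targets followed, with normalisation to depth and to weakly complementary targets. Three trials were pooled, k3 was capped at 0.0001 min^-1, and the pre-steady-state cleavage rate was taken from a burst-and-steady-state fit.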
GGAGAGGAUACUAUACUACCUUCUACCUCA: the “pre-steady-state target cleavage rate” value was 0.0158 ± 0.0024.
For GGAGACCUAUGAUAACAACCUACUGCCUCA, the “pre-steady-state target cleavage rate” value came out at 0.00428 ± 0.0031.
For GGAGACCUAUGAUUACAAACUACUACCUCA the value was 0.0225 ± 0.0059.
As for GGAGACCUUACUUUACAACCUACUACGUCA, the figure is 0.0613 ± 0.011.
As for GGAGACCUUUCUAAACAACCUACUACCUCA, the figure is 0.0629 ± 0.012; as for GGAGACCUAUGAUUACAACCUACUCCCUCA, 0.00393 ± 0.0029; as for GGAGACCUAACAAUACAACCAACUACCUCA, 0.00518 ± 0.004.
As to GGAGACCUAUCUAUUCAACCUACUAGCUCA, the “pre-steady-state target cleavage rate” value was determined as 0.0826 ± 0.014.
As for GGAGACCUAACUAUAGCAACCUACUACCUCA, the figure is 0.0973 ± 0.023.
As for GGAGACGAUACUUUACAACCUUCUACCUCA, the “pre-steady-state target cleavage rate” value stood at 0.00805 ± 0.0018.
As for GGAGACCUUACUAUACAACUACUACCUCA, the figure is 0.0157 ± 0.0032.
As for GGAGACCUAACUAUACAACUUACUACCUCA, the figure is 0.0179 ± 0.0043.
For GGAGAGGAUACUAUAGUACCUACUACCUCA the value was 0.159 ± 0.012; for GGAGACCUUACUAUACAAGCUACAACCUCA, 0.239 ± 0.018.
Take GGAGACCUAUGUAUACAACCUACAACGUCA: the “pre-steady-state target cleavage rate” value was 0.00278 ± 0.0027.
Regarding GGAGACCUAACUAUACUACCUACUACGUCA, the “pre-steady-state target cleavage rate” value came to 0.0596 ± 0.018.
